M1 PAM = positive allosteric modulators of human M1 muscarinic receptor; P11229; CHO-K1 hM1, Fluo-8 calcium fluorescence, ACh EC20; 0% = ACh EC20, 100% = maximal ACh; activation, % at 3 µM; 360,000 compounds, 0.088% hits; in the data active = activation above about 19%, passing the limit was not always enough
Target sequence (P11229 whole entry, looked up): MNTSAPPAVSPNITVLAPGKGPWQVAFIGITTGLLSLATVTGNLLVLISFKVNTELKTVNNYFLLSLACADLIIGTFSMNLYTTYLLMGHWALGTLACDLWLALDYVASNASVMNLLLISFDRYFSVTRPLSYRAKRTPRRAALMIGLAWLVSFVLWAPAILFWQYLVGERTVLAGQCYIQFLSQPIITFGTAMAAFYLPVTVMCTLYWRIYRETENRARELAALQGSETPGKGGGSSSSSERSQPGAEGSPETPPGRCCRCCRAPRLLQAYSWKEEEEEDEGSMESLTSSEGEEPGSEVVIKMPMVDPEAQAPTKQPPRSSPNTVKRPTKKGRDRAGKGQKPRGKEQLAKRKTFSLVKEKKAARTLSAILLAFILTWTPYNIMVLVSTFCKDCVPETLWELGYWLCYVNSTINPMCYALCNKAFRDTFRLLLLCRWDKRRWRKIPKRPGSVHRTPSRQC
M1 ag parental = nonselective activator or artifact in parental CHO-K1 cells; 360,000 compounds, 0.48% hits; Fluo-8 calcium fluorescence; scaled to maximal ATP response, vehicle zero; activation, % at 3 µM; in the data active = activation above about 15%;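 also: untransfected CHO-K1 host cells lacking M1 receptor as counterscreen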
CHO-K1 Ca PAM = counter-screen for M1 PAMs: effect in parental CHO-K1 cells. ATP EC20, Fluo-8 calcium fluorescence; 0% at ATP EC20, 100% at ATP max. activation, % at 3 µM. 360,000 compounds, 0.02% hits;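 active = activation above the run cutoff, the mean activation of all test compounds plus 3 SD, cut at about 40% in these data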;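 also: peak over basal fluorescence ratio in a 140 s read after ATP addition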
M1 antag = blocks human M1 muscarinic receptor; P11229; CHO-K1 hM1, Fluo-8 calcium fluorescence, ACh EC80 antagonist; inhibition, % at 3 µM; 360,000 compounds, 1.3% hits;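 active = percent inhibition above its own plate's cutoff, namely the mean of that plate's compound wells plus 3 SD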;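 also: peak over basal fluorescence ratio during 140 s after agonist addition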
CHO-K1 Ca antag = counter-screen for M1 antagonists: effect in parental CHO-K1 cells; ATP-induced calcium, Fluo-8 fluorescence; inhibition, % at 3 µM; 360,000 compounds, 0.6% hits;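 active = inhibition above a per-plate cutoff, the plate's mean sample inhibition plus 3 SD, cut at about 24% in these data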
M1 ag = agonists of human M1 muscarinic receptor; P11229; CHO-K1 hM1, Fluo-8 calcium fluorescence, agonist mode; 0% DMSO, 100% acetylcholine EC100; activation, % at 3 µM; 360,000 compounds, 0.33% hits;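 active = activation above the run's mean compound activation plus 3 SD, cut at about 16% in these data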;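 also: peak over basal fluorescence ratio within a 140 s kinetic read after compound addition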
A number is an active result; 0 = inactive; - = no result given. Rows were chosen to be rich in hits. Some 2.3% of all compounds tested hit in one or more screens of this group.

SMILES	M1 PAM	M1 ag parental	CHO-K1 Ca PAM	M1 antag	CHO-K1 Ca antag	M1 ag
COc1ccc(C(=O)C2CCCN(C3CSCCSC3)C2)c(C)c1 (centres undefined)	0	0	0	54	0	0
CCOC(=O)C1(CCc2ccccc2)CCN(Cc2cccc3c2OCO3)CC1	0	0	0	34	0	0
O=c1[nH]c2ccccc2n1C1CCN(CCCC(c2ccc(F)cc2)c2ccc(F)cc2)CC1	0	0	0	0	0	21
C#CCOC(=O)C1=CCCN(C)C1	0	0	0	0	0	106.0
CC(=O)OC1CCC2(C)C(CCC3C4CC(N5CC5)C(C(C)=O)C4(C)CC(=O)C32)C1 (centres undefined)	0	0	0	0	0	0
Cc1ccc(C)c(NP(=O)(Oc2ccccc2)Oc2ccccc2)c1	0	0	0	35.8	0	0
N#CC1=C(N)Oc2c(c(=O)oc3ccccc23)C1c1cccnc1 (centres undefined)	0	0	0	0	0	0
CC(=O)OC1(c2ccccc2)CCN(C2CCCCC2)CC1C (centres undefined)	0	0	0	31	0	0
Cc1ccnc(NS(=O)(=O)c2ccc(N=Cc3c(O)n(C)c(=O)n(C)c3=O)cc2)n1	0	0	0	0	0	0
O=C(Cc1ccccc1)OCCN1CCCCC1	0	0	0	34	0	0
CC1C(c2ccccc2)OC(=O)N1C (centres undefined)	0	0	0	0	0	0
O=[N+]([O-])/C(Cl)=C1\NCCN1Cc1ccc(Cl)nc1	0	0	0	0	0	0
Clc1ccc2c(c1)C(OC1CN3CCC1CC3)c1ccccc1CS2 (centres undefined)	0	0	0	100	0	0
C[N+]1(C)C2CCC1CC(OC(=O)c1c[nH]c3ccccc13)C2 (centres undefined)	0	0	0	0	0	0
CCOC(=O)[C@]12Cc3cc(C)ccc3[C@H]1N(C1CCCCC1)C(=O)c1cc(OC)ccc12	-	0	0	-	24.5	-
C1CCC2S[C@H]3CCCCC3NC2C1 (some centres undefined)	0	0	0	0	0	0
CC(=O)N1CCC(N2CCCC(C(=O)c3cccc(Cl)c3)C2)CC1 (centres undefined)	0	0	0	48	0	0
Cc1ccc(C2=CCNCC2)cc1	0	0	0	0	0	0
Cc1nn(-c2ccccc2)c(Cl)c1C1C(C#N)=C(N)Oc2c1c(=O)oc1ccccc21 (centres undefined)	0	0	0	0	25	0
CSCCC(c1nnnn1C1CCCC1)N1CCC(n2c(=O)[nH]c3ccccc32)CC1 (centres undefined)	0	0	0	0	0	0
CCOP(=O)(OCC)C(NC(=O)c1ccccc1)C(Cl)(Cl)Cl (centres undefined)	0	0	0	0	24.1	0
CCN(CC)CCOC(=O)c1ccc(N=Cc2c(O)[nH]c(=O)[nH]c2=O)cc1	0	0	0	22	24	0
CCN(CC)c1ccc(CNCCc2ccccc2F)cc1	0	0	0	56	0	0
COc1ccccc1Sc1ccccc1CC(C)N (centres undefined)	0	0	0	0	0	0
O=C(c1ccccc1)C(CN1CCCC1)c1ccccc1 (centres undefined)	0	0	0	51	0	0
SMILES	M1 PAM	M1 ag parental	CHO-K1 Ca PAM	M1 antag	CHO-K1 Ca antag	M1 ag
COC(=O)C(O)(c1ccc(NC(=S)NC(=O)c2ccc(Cl)cc2Cl)cc1)C(F)(F)F (centres undefined)	0	0	0	0	0	21.4
CCOC(=O)C(O)(c1ccc(NC(=O)Oc2ccccc2)cc1)C(F)(F)F (centres undefined)	0	0	0	0	0	0
O=C1NC(=O)C(=Cc2ccc(-c3ccc(F)cc3O)o2)C(=O)N1	0	0	0	47	0	38
COC(=O)CCCC(NC(=S)N1CC2C[C@@H](C1)Cn1c2cccc1=O)C(=O)OC (some centres undefined)	0	0	0	0	0	0
COC(=O)C1=C(c2ccc(Cl)c(C(F)(F)F)c2)C[C@@H]2CC[C@H]1N2C(=O)NCCO	0	0	0	0	0	0
CCOC(=O)C(O)(c1ccc(NC(=S)NC(=O)c2ccc(Cl)cc2Cl)cc1)C(F)(F)F (centres undefined)	0	0	0	0	0	21.2
CCOC(=O)[C@]12Cc3ccccc3[C@H]1N(Cc1ccccc1)C(=O)c1cc(F)c(F)cc12	-	0	0	-	0	-
Cc1nc2cc(-c3ccccc3)nn2c(C)c1CCC(=O)N1CCC2(CC1)OCCO2	0	0	0	0	24	0
C[N+]1(C)C2CC[C@H]1CC(OC(=O)C(CO)c1ccccc1)C2 (some centres undefined)	0	0	0	100	0	0
CCN(CC)P(c1n(C)cc[n+]1C)N(CC)CC	0	0	0	0	0	0
CCOC(=O)C1(CCc2ccccc2)CCN(Cc2cccc3cnccc23)CC1	0	0	0	48	0	0
CC1=CC2OC3CC4OC(=O)C=CC=CC(=O)OCCC(C)C(O)C(=O)OCC2(CC1)C4(C)C31CO1 (centres undefined)	0	0	0	37	0	0
CCOC(=O)[C@]12Cc3cc(C)ccc3[C@H]1N(C1CCCCC1)C(=O)c1ccccc12	-	0	0	-	0	-
CCOC(=O)C(O)(c1ccc(NC(=S)NC(=O)c2ccc(Cl)cc2Cl)c(C)c1)C(F)(F)F (centres undefined)	0	0	0	48.5	0	22.2
CN1CCN(Cc2ccccc2Sc2ccccc2)CC1	0	0	0	100	0	0
Cc1ccccc1-n1c(-c2ccc([N+](=O)[O-])cc2)nc2ccccc2c1=O	0	0	0	49	0	0
COC1CC2C=C(C)C=CC=CC(=O)NC(c3ccccc3)CC=CCCC(O)CC(=O)C2=C1O (centres undefined)	0	0	0	56	0	0
C/C(=N\NC(=S)Nc1ccccc1)c1c(O)n(C)c(=O)n(C)c1=O	0	22.5	0	0	0	0
CN1C2CCC1CC(OC(c1ccccc1)c1ccccc1N)C2 (centres undefined)	0	0	0	99	0	0
Clc1ccccc1CN1CCN(c2cccc3[nH]ccc23)CC1	0	0	0	0	0	0
Cc1ccc(N2C(=O)NC(=O)/C(=C\C=C\c3ccco3)C2=O)cc1C	0	0	0	0	0	0
COc1cc(/C=C/[N+](=O)[O-])ccc1O	0	0	0	0	0	0
CC/C(=N\Nc1ccccc1)c1c(O)n(C)c(=O)n(C)c1=O	0	0	0	0	0	0
NC(=O)Cn1cc(C(=O)c2ccccc2)c2ccccc21	0	0	0	0	0	0
CN1OCC2Cn3c(nc4ccccc43)C21 (centres undefined)	27	0	0	0	0	0
O=C(c1cccc2ccccc12)C1CCCN(Cc2ccon2)C1 (centres undefined)	0	0	0	0	0	0
